Assay results taken from the supplement of paper PMC6555819.

Tests used:
Assay in all cases: PBM binding z-score (relative to random genomic background probes); higher = stronger binding; sequences stand for … in GC…GCGATTGACAGCGTAGAATGAAGG
[1] = tested on: RARb homodimer (NR concentration 270 nM)
In short: (§1)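 On custom Agilent 4×180K arrays, double-stranded probes with 34-nt variable regions carried direct-repeat seeds, single-nucleotide variants, half-site ablations or random human genomic background. Ligand-free nuclear receptor dimers were applied for 1 h, and binding was read with antibodies against each partner (one per run). Binding z-scores come from regression-normalized fluorescence, with the random background probes as reference.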

[2] = tested on: RARg:RXRa (NR concentration 270 nM, RXRa partner concentration 90 nM)
In short: as §1

[3] = tested on: RARg homodimer (NR concentration 270 nM)
In short: as §1

[4] = tested on: RXRa DBDmut IVT, anti-RXR (DBD mutation: RXRa K156A/R161A, NR concentration 90 nM)
In short: as §1

[5] = tested on: RXRa homodimer (NR concentration 180 nM)
In short: as §1

[6] = tested on: THRa:RXRa (NR concentration 90 nM, RXRa partner concentration 90 nM)
In short: as §1

[7] = tested on: THRa homodimer (NR concentration 90 nM)
In short: as §1

[8] = tested on: VDR homodimer (NR concentration 270 nM)
In short: as §1

Sequence	PBM binding z-score [1]	PBM binding z-score [2]	PBM binding z-score [3]	PBM binding z-score [4]	PBM binding z-score [5]	PBM binding z-score [6]	PBM binding z-score [7]	PBM binding z-score [8]
TCATGTAGATCAACAGGAGGTTAAGAAAGATCGA	0.329	0.904	0.374	0.621	1.04	0.683	-0.647	0.15
CCTGCTAGGTCAATGGTCAACTAAAGCAGCTCGC	3.11	3.77	4.5	1.64	2.55	2.41	0.723	0.324
CCTACTGGGCCATTCAGATGTCATTGATCATATG	0.108	0.278	0.389	0.148	-0.34	-0.291	-0.95	-0.52
CCTAGCAGGCCAATCTGGGACACTCAAGGCTTGA	-0.286	-0.31	0.0826	-0.25	-0.458	3.08	-0.247	-0.728
ACTAGCAGGCCAAGTTTGGGTGACTCAAACAAAG	0.251	0.0882	-0.216	-0.308	-0.222	0.796	-0.161	-0.571
TCTGCTAGGTCTGTTGGTCAGCTAACGAGCTGCC	-0.195	-0.258	-0.599	0.00538	-0.403	-0.454	-0.978	-1.23
CCTTACGGGTGACTCCAGGTTATAGCATCGGAGT	0.532	0.648	0.639	-0.594	0.973	3.65	0.215	0.0105
GCTAGCAGCCCATTTGGGTCACTCAATGACGGGC	1.07	0.319	0.556	-0.892	0.587	1.24	0.119	-0.375
ATCGGAAGGTCGTGAGGTGAGTATACAGAAAGGC	2.27	3.03	2.55	0.762	3.05	2.83	1.76	1.04
AGTCAAAGTTCATCTAGGTAAGGTAAGATATGCT	4.03	5.32	5.79	4.64	4.38	3.19	0.886	4.84
CGATCTAGGTCAAGGACAGTGAATCTCCGCACGC	2.75	3.6	4.45	1.55	2.2	3.07	2.46	0.43
CCTAGTTGCTCAAGGTCACACACGCTATAGGTAC	4.14	4.56	4.78	2.19	4.8	4.05	4.51	4
CCTTACGGGTCACGGACAGGTTATAGCATTTGGA	3.42	6.84	5.39	1.99	6.76	3.59	0.532	1.16
TAGCCTAGGTCATTGGGCCAGTAGAGTACGCATC	3.11	3.83	4.04	1.34	2.79	2.88	0.722	1.3
TCATATAGTTAAAGGTGAAAGTCGAACGATATGA	1.34	1.47	1.18	0.551	2.08	1.23	-0.586	-0.0826
TTACCAAGGTGAAAGTCGTTGATCCCTCTGTAGA	0.704	0.61	0.23	0.0451	1.2	2	0.568	-0.192
CAGCCTAGGTCAGGGCCAGTACAGGAGGAACGTT	2.81	3.02	3.74	-0.352	1.45	2.02	0.539	-0.209
ACTTTTAGTTGAGACGAGGGCAACCGATAGGTTG	1.35	0.942	1.03	0.926	0.7	2.53	0.433	1.02
TCGAGTAGGTTAGGGGCATTAAGAATGGCGTCGA	0.787	0.329	0.269	0.304	0.639	0.955	0.048	0.785

Sequence	PBM binding z-score [1]	PBM binding z-score [2]	PBM binding z-score [3]	PBM binding z-score [4]	PBM binding z-score [5]	PBM binding z-score [6]	PBM binding z-score [7]	PBM binding z-score [8]
AGTCAACGTTCACTAGGTAACGTAAGATTCAGCT	0.0524	0.418	0.444	0.205	0.197	0.401	0.11	-0.293
CAGCCTAGGTCAGGGCCAGTAAAGGAGGAACGTT	2.33	2.7	3.44	-0.0941	1.55	1.86	0.361	-0.267
ATCGAGAGGTCGAAGGTGAGTATACCCACCCGAA	1.46	3.28	2.62	1.02	4.3	1.82	-0.366	0.783
TCTTGTAGATCAACAGGAGGTTAAGCAAGATCGA	0.427	0.916	0.301	0.224	1.01	1.24	-0.612	-0.456
CCTTACGGGTCAAGTTTATAGCACGGGTGGTACG	3.32	5.13	4.78	2.07	5.03	2.56	0.164	3.09
ACTCGGAGGACAAAGGTCAGACCTACGCCAGTGA	4.02	6.08	5.29	1.23	5.81	3.5	0.604	1.81
AGTCAAAGTTCAATAGGTAACGTAAGATTCAGCT	3.98	5.19	5.37	4.02	3.85	1.72	0.00177	3.4
TCTTGTAGATCAACAGGAGGTTAAGGAAGATCGA	0.564	0.698	0.308	0.0925	0.861	0.777	-0.373	-0.358
CCAGACAGGTGAGAGGGTAACTCAGCCTCGATTA	1.02	0.576	0.626	-0.231	0.666	0.388	0.0769	0.287
TCGAGTAGGTTAGAGGCATTCAGAATGGCGTCGA	-0.851	-0.25	-0.164	-0.37	0.0736	-1.08	-1.15	-0.449
GCGACTGGGGCAAAGCAGGTTCCCATAAGGTTGG	0.109	-0.179	0.0897	-0.512	-0.314	1.38	-0.261	-0.513
GCTTGTGGATCAAGGTTAAGAAAGACTAAGCTAA	0.362	0.34	0.12	0.0412	0.848	1.27	-0.23	0.00536
ATAAGTAGGTTAAGGGTCATTCAGGTTGGTTCGC	4.19	4.8	3.75	2.28	6.11	3.65	2.27	4.94
CCTAGCAGGCCAGGCTCACTCAAGCATTTCGCTT	-0.944	-0.644	-0.705	0.0454	-0.649	-0.789	-0.705	-0.911
CAGACTAGGTCAAGGTCAAAGTCGGTTTGTGCCA	5.11	6.12	6.67	2.61	6.04	4.32	3.45	4.18
TCATATAGGTAAATGCTTGGTGAAAGTCCGATCT	0.222	0.052	0.0294	1.52	0.692	0.0324	0.34	0.414
CCTACGGGGCCATCAGGTCATTGATATCAACGTT	3.1	3.1	2.83	0.971	2.02	3.6	2.97	2.45
ATATCTAGGTTAGCTGGGGTCATTCAGACTAGGC	3.96	4.04	3.18	1.88	5.32	5.07	3.53	5.14
TTACCAAGGTGAAAGGCCGTTGATGCACGCCTTG	1.1	0.963	0.384	-0.3	1.3	1.45	0.31	-0.0991

Sequence	PBM binding z-score [1]	PBM binding z-score [2]	PBM binding z-score [3]	PBM binding z-score [4]	PBM binding z-score [5]	PBM binding z-score [6]	PBM binding z-score [7]	PBM binding z-score [8]
GCTTACGGGTCAAAGGTTATATCATGAATAGAAT	3.32	6.74	4.71	2.66	9.55	4.12	0.113	2.09
TCTTGTAGATCAGCAGGTTTAGAAAGCTGGCCAA	-0.607	-0.508	-0.884	0.412	-0.374	-0.307	-0.755	-0.457
CGAACGAGGGCATGAGTAGATAGCAAATGCCGAT	0.586	1.22	1.57	2.03	0.713	0.742	-0.437	0.55
TGAATGAGGTTATACGATCAGGGAACGTTGCAAA	0.016	1.31	1.01	0.956	2.06	1.8	0.24	0.274
ACAGACAGGTGATGCAGGTAACTCAGGCTATCAT	0.184	0.124	0.379	-0.176	0.354	0.549	-0.0382	-0.22
AGTCAAAGTTCAGGACGAGGTAACGTCAAGCACG	3.13	4.98	4.9	2.71	3.29	3.98	1.52	2.33
CCGACTGGGGCATAAGGTTACGATAAGCCAGCCC	1.67	1.92	1.18	-0.47	1.45	1.98	0.985	-0.0834
GATACCGGGTCAGCTAGAGGCCAGAGTATGGAAA	2.63	5.9	3.71	-0.115	2.83	2.64	0.0916	-0.166
CAAACTAAGTCAAAGGTCAAAGTCGAGCCAACCA	4.68	6.82	5.86	2.2	8.46	3.74	0.739	2.93
TTACCATGGTGAGCTGAGGTCGTTGATCCAACTC	0.61	0.0619	-0.479	-0.0297	0.594	2.81	1.14	1.7
GCTTGGAGATCAAGGTTAAGAAAGACTAAGCTAA	0.301	0.332	0.139	-0.28	1	1.16	-0.468	0.0219
TATACAGGGTCAAAGGCCAGAGTCCGAATGTCGA	3.69	5.63	4.75	2.69	6.54	3.62	0.963	2.67
ACTCAAAGTTCACTAGGTAACGTAAGATTCAGCT	3.65	4.84	5.79	4.63	3.51	2.22	0.585	4.45
TCTTGTAGAACAAGCAGGTTAAGAAAGCCTGAGT	0.0404	-0.0958	-0.255	0.567	0.349	0.0268	-0.349	-0.0601
TCTTGTAGATCAACATGAGGTTAAGAAAGATCGA	0.695	1.12	0.455	0.475	1.27	2.18	0.657	0.413
CAGCCTAGGTCGGGGCCAGTATAGGAGGAACGTT	0.941	0.359	0.842	-0.52	-0.0745	0.171	-0.524	-0.348
AGAACGAGGGCACGCTGAGTTGAAAGCAGAGTAG	1.16	2.34	2.15	2	1.46	2.13	-0.233	0.663
CCGATTGGGGCAAAGGTTACCATACTCAGTACGA	2.03	3.52	1.64	0.678	3.76	1.84	-0.136	0.0147
CCTAGCATGCCAATCTGGGTCACTCAAGGCTTGA	1.86	0.768	0.691	0.255	0.917	2.93	0.266	-0.104
